Bioassay records from PubChem BioAssay.
Shiga inhibitor: A qHTS for Small Molecule Inhibitors of Shiga Toxin; 9.2% of 290,000 active; Vero cells, Shiga toxin protein synthesis inhibition reporter; inhibition, % at 38.7 µM; in the data active = inhibition mostly above about 28%, no sharp cut-off; inactive = mostly below about 43%; note: 0% is about no effect
Marburg entry inh: qHTS for inhibitors of binding or entry into cells for Marburg Virus; Potency, µM (doses to about 37.8 µM), without a hit: at the highest dose activity change, negative = inhibition, hits mostly inhibitors; 1.8% of 300,000 active; Marburg virus pseudotyped entry inhibition, cell reporter; calls by dose curve; tested in HEK293 cells; note: potency is the fitted concentration of half-maximal effect; % is set by controls: 0 for no effect and ±100 for the full control effect
CHX counter: Cycloheximide Counterscreen for Small Molecule Inhibitors of Shiga Toxin; max response, %; cell reporter, cycloheximide protein synthesis inhibition counterscreen; 12% of 300,000 active; in the data active = max response mostly above about 13%, no sharp cut-off; inactive = mostly below about 14%; note: read at 38.3 µM for the half of the compounds with a filed dose; 0% is about no effect
Pf growth 96h: Primary qHTS for delayed death inhibitors of the malarial parasite plastid, 96 hour incubation | P. falciparum luciferase reporter growth, 96 h | Potency, µM (top dose mostly 28.7 µM), without a hit: at the highest dose activity change, negative = inhibition, most hits filed as inhibitors | 6.9% of 320,000 active; note: potency is the fitted concentration of half-maximal effect; % is set by controls: 0 for no effect and ±100 for the full control effect
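P. falciparum expressing integrated firefly luciferase grown in erythrocytes (2% hematocrit, 0.05% parasitemia final) with compounds for 96 hours at 37 C, 5% CO2. Growth inhibition read as loss of luminescence after adding luciferase detection reagent.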
LASV entry inh: qHTS for Inhibitors of binding or entry into cells for Lassa Virus. Lassa virus pseudotype entry inhibition, cell reporter. Potency, µM (top dose mostly 37.9 µM), for inactives: at the top dose activity change, negative = inhibition, actives largely listed as inhibitors. 1.2% of 300,000 active; calls by dose curve; tested in HEK293 cells; note: potency is the fitted concentration of half-maximal effect; % is set by controls: 0 for no effect and ±100 for the full control effect; nearly all actives have a fitted effect of over 50% in size
Pf growth 48h: Primary qHTS for delayed death inhibitors of the malarial parasite plastid, 48 hour incubation; P. falciparum luciferase growth in erythrocytes, 48 h; Potency, µM (top dose mostly 28.7 µM), for inactives: at the top dose activity change, negative = inhibition, actives largely listed as inhibitors; 5.9% of 310,000 active; AID 504832, 2011; note: potency is the fitted concentration of half-maximal effect; % is set by controls: 0 for no effect and ±100 for the full control effect
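Growth was read as firefly luciferase luminescence after a 48 h, 37 C, 5% CO2 exposure of compounds to reporter-bearing P. falciparum cultures (0.1% parasitemia, 2% hematocrit final) in Albumax-supplemented RPMI 1640.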
Numbers without * were called inactive; [ ] = another dose, or the depositor's remark. Shown are actives, neighbours in structure and some others; about 19% of the full set was active somewhere. Unless noted, calls come from the whole dose curve; as a rule, active = well fitted inhibition curve with a large enough effect; inconclusive = small, poorly fitted or top-dose-only effect, or another doubt; inactive = no such curve, though single readings can be large or run the other way.

`COc1ccc(N(C(=O)CCl)C(C(=O)NCCc2ccccc2)c2cccs2)cc1Cl` (stereo not given) gave Shiga inhibitor -22, Marburg entry inh inconclusive, CHX counter -6, Pf growth 96h 4.7µM*, LASV entry inh 26µM* and Pf growth 48h 9.3µM*.
Fc1cccc(Cl)c1CSc1nnc(-c2ccncc2)o1 was read as Shiga inhibitor 57*, CHX counter 36*, Pf growth 96h 85% and Pf growth 48h 82%.
Cc1cc(Nc2cccc(Cl)c2)nc2ccc(NC(=O)Cc3c(F)cccc3Cl)cc12 was read as LASV entry inh -13%[46.1 µM].
CC(=O)c1ccc(NC(=O)C2Cc3ccccc3CN2C(=O)c2ccccc2)cc1 (stereo not given) was read as Shiga inhibitor 41*, Marburg entry inh -28%, CHX counter 11*, Pf growth 96h 15µM*, LASV entry inh 17% and Pf growth 48h -21%.
Cc1ccc(S(=O)(=O)N(CC(O)CN(C)C)c2ccccc2)cc1 (stereo not given) was read as Shiga inhibitor -18, Marburg entry inh inconclusive, CHX counter -7, Pf growth 96h 2.6µM*, LASV entry inh -2% and Pf growth 48h -16%.
Screening CCOC(=O)N1CCN(CC(=O)Nc2ccc(C)cc2)CC1 returned Shiga inhibitor -9, Marburg entry inh 18%, CHX counter 1, Pf growth 96h -1%, LASV entry inh -9% and Pf growth 48h -4%.
Screening O=C(N/C(=C/c1ccco1)C(=O)N1CCc2ccccc21)c1ccco1 returned Shiga inhibitor 21, Marburg entry inh inconclusive, CHX counter 3, Pf growth 96h inconclusive, LASV entry inh -12% and Pf growth 48h -15%.
`COc1cc(C=C2C(=O)OC(c3ccccc3)OC2=O)cc(Br)c1O` (stereo not given) gave Shiga inhibitor 33, Marburg entry inh 12%[46.1 µM], CHX counter 5, Pf growth 96h inconclusive, LASV entry inh -23%[46.1 µM] and Pf growth 48h 17%.
CCOCCOC(=O)c1cccc(NC(=O)OCC)c1 was read as Shiga inhibitor 26, Marburg entry inh -10%[46.1 µM], CHX counter 14, Pf growth 96h 9% and LASV entry inh inconclusive.
O=C(C1CCN(S(=O)(=O)N2CCOCC2)CC1)N1CCc2ccccc21 was read as Shiga inhibitor 13, Marburg entry inh 0%, CHX counter 6, Pf growth 96h inconclusive, LASV entry inh 1% and Pf growth 48h 31%.
Screening C=CCNCCCCOc1c(Cl)cc(C)cc1Br returned Shiga inhibitor -5, Marburg entry inh -15%, CHX counter -7, Pf growth 96h -60%, LASV entry inh -5% and Pf growth 48h 9.3µM*.
`Cc1cccc(NCc2cccc3ccccc23)n1` gave Shiga inhibitor 54, CHX counter 41*, Pf growth 96h inconclusive and Pf growth 48h -9%.
Screening Cc1cc(=O)n(CCO)c(O)c1C#N returned Shiga inhibitor -7, Marburg entry inh 2%, CHX counter -1, Pf growth 96h 11%, LASV entry inh 0% and Pf growth 48h 13%.
`O=C(NCc1ccccn1)c1cccs1` gave Shiga inhibitor 12, Marburg entry inh 27%, CHX counter 2, Pf growth 96h 13%, LASV entry inh 0% and Pf growth 48h 18%.
For CCN1CCN(c2cc(C)c3cc(NC(=O)/C=C/c4cccc(Cl)c4)ccc3n2)CC1 the results were Marburg entry inh 5.6µM* and LASV entry inh 1%[46.1 µM].
`CCOC(=O)c1c(NS(=O)(=O)c2ccccc2)n(CCCOC)c2nc3ccccc3nc12` gave Shiga inhibitor -3, Marburg entry inh inconclusive, CHX counter -1, Pf growth 96h 0%, LASV entry inh 9% and Pf growth 48h 10µM*.
Screening Clc1ccc2nc(C3CCN(Cc4nnnn4C4CCCCC4)CC3)[nH]c2c1 returned Shiga inhibitor 10, Marburg entry inh inconclusive, CHX counter 1, Pf growth 96h -23%, LASV entry inh inconclusive and Pf growth 48h 12µM*.
CN(C(=O)CSc1nnc(Cc2cccc3ccccc23)n1N)C1CCS(=O)(=O)C1 (stereo not given) was read as Shiga inhibitor -13, Marburg entry inh -4%, CHX counter -3, LASV entry inh 0% and Pf growth 48h 11%.
For CC1(C(=O)NCCN2CCOCC2)C=CC2(CCCCC2)N1C(=O)c1ccccc1 (stereo not given) the results were Shiga inhibitor 33, Marburg entry inh inconclusive, CHX counter 26*, Pf growth 96h inconclusive, LASV entry inh 5% and Pf growth 48h 9%.
For CCC(Sc1nnc2c3ccccc3n(CC)c2n1)C(=O)Nc1ccc(NC(C)=O)cc1 (stereo not given) the results were Marburg entry inh 3.5µM* and LASV entry inh -18%[46.1 µM].
Screening O=c1c2ccccc2c(C=Nc2ccc(S(=O)(=O)N3CCCCC3)cc2)c(O)n1-c1ccc(Cl)cn1 returned Shiga inhibitor 6, Marburg entry inh 13%, CHX counter -1, Pf growth 96h 4%, LASV entry inh -9% and Pf growth 48h -6%.
COCCn1c(C)cc(C(=O)CSc2ncn[nH]2)c1C was read as Shiga inhibitor 71*, Marburg entry inh inconclusive, CHX counter 36*, Pf growth 96h 2%[5.75 µM], LASV entry inh -6% and Pf growth 48h -68%.
Screening CSc1nc2cc(S(=O)(=O)N3CCCCC3)ccc2s1 returned Shiga inhibitor -3, Marburg entry inh -14%[46.1 µM], CHX counter 1, Pf growth 96h -10%, LASV entry inh 30%[46.1 µM] and Pf growth 48h 20%.
`CCOc1ccccc1N1CCN(C(=O)c2ccncc2)CC1` gave Shiga inhibitor -10, Marburg entry inh 19%, CHX counter -2, LASV entry inh 15% and Pf growth 48h 5%.
For COc1ccccc1C(=O)Nc1cccc(-c2cn3ccsc3n2)c1 the results were Shiga inhibitor 42*, CHX counter 27* and Pf growth 48h -9%.
For CC(C)[C@H](NC(=O)[C@@H]1Cc2c([nH]c3ccccc23)C2c3ccccc3C(=O)N21)C(=O)N1CCC[C@@H]1C(=O)O (stereo not given in full) the results were Shiga inhibitor -7, CHX counter -3, Pf growth 96h 15µM* and Pf growth 48h -11%.
COc1ccc(/C=C2/SC(=S)N(CCCC(=O)N3CCN(C)CC3)C2=O)cc1 was read as Shiga inhibitor 35*, Marburg entry inh inconclusive, CHX counter 12*, Pf growth 96h 13%, LASV entry inh -11% and Pf growth 48h inconclusive.
